# HT1080NT lethal: qHTS for induction of synthetic lethality in tumor cells producing 2HG: qHTS for the HT-1080-NT fibrosarcoma cell line; HT-1080-NT fibrosarcoma viability, CellTiter-Glo ATP luminescence, 48 h; Potency, µM (top dose mostly 46.1 µM), usual class: cytotoxic; 360,000 compounds, 1.6% hits; AID 686970, 2013;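 further: NT is the 2HG producing partner of a matched IDH1 knockdown line; nearly all actives have a fitted effect of over 55% in size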
#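 HT-1080-NT; 750 cells/well; 5% FBS RPMI; 48 h compound, 37 degrees C; CellTiter-Glo luminescence; curve fitting and curve-class assignment.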
# TDP1 cell noCPT: qHTS for Inhibitors of human tyrosyl-DNA phosphodiesterase 1 (TDP1): qHTS in cells in absence of CPT | Potency, µM (doses to about 46.2 µM), usual class: inhibitors | 420,000 compounds, 15% hits | DT40 Tdp1-/- hTDP1 cells, no CPT, ATP luminescence, 48 h; further: nearly all actives have a fitted effect of over 55% in size
#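 Stably hTDP1-transfected Tdp1-null chicken DT40 cells were treated with library compounds minus camptothecin and grown for at least 48 hr at 37 °C, after which cellular ATP was quantified by luminescence.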
# uPA generation: qHTS for Inhibitors of Cell Surface uPA Generation; 330,000 compounds, 0.31% hits; Potency, µM (doses to about 38.3 µM), usual class: inhibitors; AID 540303, 2011; cell surface uPA generation assay, qHTS; active means well fitted inhibition curve with a large enough effect; inconclusive means small, poorly fitted or top-dose-only effect; inactive means no such curve, though single readings can be large or run the other way; tested in mouse RAW 264.7 cells; further: nearly all actives have a fitted effect of over 55% in size
# TDP1 cell CPT: qHTS for Inhibitors of human tyrosyl-DNA phosphodiesterase 1 (TDP1): qHTS in cells in presence of CPT | chicken DT40 Tdp1-/-;hTDP1 cells + 20 nM CPT, ATP luminescence, 48 h | Potency, µM (titrated, usually from 46.2 µM), most hits filed as inhibitors | 420,000 compounds, 12% hits; further: nearly all actives have a fitted effect of over 55% in size
#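 Cell growth measured by CellTiter-Glo luminescence after a minimum 48 h, 37 C compound exposure with 20 nM CPT in Tdp1-knockout DT40 cells stably expressing hTDP1, seeded 400/well; qHTS titration format.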
# HT1080 IDH1KD tx: qHTS for induction of synthetic lethality in tumor cells producing 2HG: qHTS for the HT-1080-IDH1KD cell line. 360,000 compounds, 2% hits. Potency, µM (titrated, usually from 46.1 µM), usual class: cytotoxic. HT-1080 IDH1 knockdown viability, ATP luminescence, 48 h
#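 % activity derives from luminescence (CellTiter-Glo), normalised to DMSO and no-cell wells. HT-1080-IDH1KD cells, 750/well, had 48 h compound exposure at 37 °C.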
# IL1B secr inh: qHTS for Inhibitors of Inflammasome Signaling: IL-1-beta AlphaLISA Primary Screen; THP-1 LPS/ATP IL-1B secretion, AlphaLISA, 16 h; active compounds read low; activity change, % at 57.5 µM; 360,000 compounds, 4.7% hits; in the data active means activity change below about -50%; inconclusive means mostly about -30% to -49%
#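 Secreted IL-1B measured by AlphaLISA bead assay after 16 h compound exposure of THP-1 cells; compounds (final up to 57.5 uM) added 1 h before LPS (250 ng/mL) and ATP (1.25 mM) stimulation; lower signal means less secretion.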
# Numbers stand for hits; i = inactive; ? = inconclusive; nt = not tested or not shown. In the library only some 19% were active in any assay of this set; here they are far more common. Unless noted, the call rests on the fitted dose curve; in most records, active means well fitted curve in the direction sought with a large enough effect; inconclusive means small, poorly fitted or top-dose-only effect, or another doubt; inactive means no such curve, though single readings can be large; an effect the other way counts as inactive or inconclusive.
SMILES,HT1080NT lethal,TDP1 cell noCPT,uPA generation,TDP1 cell CPT,HT1080 IDH1KD tx,IL1B secr inh
O=C(Nc1cccc(Cl)c1)OCCOCCOC(=O)Nc1cccc(Cl)c1,?,16µM,i,?,?,i
Cc1nn(C)c2c1c(C(F)(F)F)cc(=O)n2C(C)C(=O)NCCc1ccc(Cl)cc1 (configuration not stated),nt,?,nt,14.6µM,nt,nt
COc1ccc(C(=O)N2CCN(C(=O)c3ccc(-c4ccccc4)cc3)CC2)cc1OC,i,?,i,i,i,i
CC(NC(=O)COC(=O)c1nc(Cl)ccc1Cl)c1ccccc1 (configuration not stated),i,i,i,i,i,i
CNC(=S)NNC(=O)c1c(C)nc2cc(C)ccn12,i,i,i,i,i,i
COc1ccc(S(=O)(=O)N(CCc2ccccc2)CC(=O)Nc2cc(C)ccc2C)cc1,nt,20.6µM,nt,18.4µM,nt,nt
CN(C)S(=O)(=O)c1ccc(C(=O)Nc2ccn(C)n2)cc1,i,i,i,i,i,i
Cc1c(Cl)cccc1NC(=O)Nc1ccc2snnc2c1,nt,18µM,nt,15µM,nt,nt
C[C@@H]1CC=C[C@H]2[C@H]1C(=O)N(Cc1ccccc1)[C@H]2c1ccc2ccccc2c1,i,?,i,?,?,i
CCOC(=O)c1oc2ccc(S(=O)(=O)Nc3ccc4c(c3)n(C)c(=O)n4C)cc2c1C,i,21µM,?,?,i,?
COc1ccc(-c2coc3c(C)c4oc(=O)c(CC(=O)O)c(C)c4cc23)cc1,i,i,i,i,i,i
CCCCN(CC)Cc1ccc(CNC(=O)Nc2ccc(F)cc2)o1,10µM,5.62µM,nt,4.47µM,?,i
CCOC(=O)C(=CNNc1cccc(Cl)c1)C(=O)OCC,i,20.6µM,i,11.6µM,i,i
CC(C)c1cccc(-c2ccc3c(c2)S(=O)(=O)c2cccc(C(=O)O)c2C3=O)c1,i,i,i,i,i,i
CC(Oc1cc2oc(=O)c3c(c2cc1Cl)CCC3)C(=O)NCCN1CCOCC1 (configuration not stated),i,i,i,i,i,?
CC1=Nc2nc(N3CCCCC3)c(C#N)c3c4c(nc(c23)N1)N(c1ccc(C(C)C)cc1)C(=O)C4,i,?,i,?,i,i
S=C(NCCC1=CCCCC1)NCc1ccco1,i,10µM,i,16µM,?,i
COc1ccc(NC(=O)CSc2nc3ccccc3c(=O)n2CCCN2CCOCC2)c(OC)c1,i,?,i,?,i,i
COc1ccc(N2Cc3cccc(C(=O)Nc4ccc(F)cc4)c3C2=O)cc1,nt,8.2µM,nt,10µM,nt,nt
Cc1cc2ncn(S(=O)(=O)c3ccc(S(=O)(=O)N4CCCCCC4)cc3)c2cc1C,i,21µM,i,16µM,?,i
COC(=O)c1cc(S(=O)(=O)NCc2cccc(OC)c2)cn1C,i,i,i,i,i,i
C=CCc1ccc(OCCOCCOc2cccc3cccnc23)c(OC)c1,i,29µM,i,?,i,i
CNc1nc(Nc2ccc(C)c(Cl)c2)c2cnn(C)c2n1,i,15µM,i,23µM,?,i
COc1cccc(C(=O)Nc2ccc(C(=O)O)cc2)c1,i,?,i,i,i,i
COc1cc(/C=C/C2=NNC(=O)CC2)cc(OC)c1OC,i,i,i,i,i,i
COC(=O)c1sccc1NC(=O)c1ccccc1,i,i,i,i,i,i
CCSc1nc2c(c(=O)n1Cc1ccccc1)SC(C)C2 (configuration not stated),i,?,i,11.6µM,i,?
